Source: PubChem BioAssay (EPA / NIEHS)
Results filed as inconclusive are left out. Activity calls are given as the source filed them. Rule for the calls: active = hit-call score of the fitted dose curve at least 0.9, where 1 is the maximum; inconclusive = response in the unintended direction; inactive = score below 0.9.

Assays:
[1] = TOX21_p53_BLA_p2_viability: Viability Assessment in the Tox21 HCT-116 p53 Agonism Beta-lactamase Assay, Phase 2 (AID 2283591);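 note: compound exposure lasted 16 h at 37 °C; actives lower the ATP signal meaning cytotoxicity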
Method in brief: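 HCT-116 p53-bla cells (4000/well) rested 5 h at 37C, then received compounds in DMSO (217-fold dilution) for 16 h at 37C, 5% CO2. After the CCF4 read, CellTiter-Glo was added; ATP luminescence was read after 30 min at room temperature.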

[2] = molecular target: Cellular tumor antigen p53 (Homo sapiens) (UniProt P04637); experiment: TOX21_p53_BLA_p2_ratio: Tox21 HCT-116 p53 Agonism Beta-lactamase Assay, Ratio, Phase 2 (AID 2283592)
Method in brief: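 Human colon HCT116 cells with an inducible p53 beta-lactamase reporter are exposed to test chemicals for 16 h at 37C. Reporter induction is read as the 460/530 nm emission ratio after CCF4-AM loading, normalized to DMSO.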

[3] = TOX21_p53_BLA_p3_viability: Viability Assessment in the Tox21 HCT-116 p53 Agonism Beta-lactamase Assay, Phase 3 (AID 2283593);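 note: cells exposed to compound for 16 h before reading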
Method in brief: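 HCT-116 cells (4000/well) rested 5 h at 37C, then got DMSO compounds by pin tool (217-fold dilution) for 16 h at 37C, 5% CO2. After the bla read, CellTiter-Glo was added and luminescence read at 30 min, room temperature.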

[4] = molecular target: Cellular tumor antigen p53 (Homo sapiens) (UniProt P04637); experiment: TOX21_p53_BLA_p3_ratio: Tox21 HCT-116 p53 Agonism Beta-lactamase Assay, Ratio, Phase 3 (AID 2283596)
Method in brief: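 HCT116 p53-bla cells (4000/well) given compound in DMSO (217-fold dilution) after 5 h, incubated 16 h at 37C. CCF4-AM substrate 2 h at room temperature; 460/530 nm emission ratio, gain fitted against DMSO.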

[5] = TOX21_p53_BLA_p4_viability: Viability Assessment in the Tox21 HCT-116 p53 Agonism Beta-lactamase Assay, Phase 4 (AID 2283597);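 note: hits lower the luminescence signal meaning cytotoxicity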
Method in brief: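 Luminescent ATP readout (CellTiter-Glo, 30 min, room temperature) in the same wells as the p53 bla ratio. HCT116 cells were treated for 16 h at 37C with DMSO-dissolved compounds.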

[6] = molecular target: Cellular tumor antigen p53 (Homo sapiens) (UniProt P04637); experiment: TOX21_p53_BLA_p5_ratio: Tox21 HCT-116 p53 Agonism Beta-lactamase Assay, Ratio, Phase 5 (AID 2283599)
Method in brief: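 HCT-116 cells carrying a p53-inducible beta-lactamase reporter were seeded at 4000 cells/well and dosed after 5 h with compound in DMSO (217-fold dilution). After 16 h at 37C, CCF4-AM substrate was added for 2 h, and the 460/530 nm emission ratio was scored as gain-of-signal versus DMSO.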

[7] = TOX21_p53_BLA_p5_viability: Viability Assessment in the Tox21 HCT-116 p53 Agonism Beta-lactamase Assay, Phase 5 (AID 2283600)
Method in brief: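 Seeded cells (4000/well) settle 5 h before compound addition. Plates then incubate 16 h at 37C, receive FRET substrate for 2 h, and finally CellTiter-Glo, with luminescence measured after a 30 min room-temperature incubation.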

[8] = molecular target: Cellular tumor antigen p53 (Homo sapiens) (UniProt P04637); experiment: TOX21_p53_BLA_p4_ratio: Tox21 HCT-116 p53 Agonism Beta-lactamase Assay, Ratio, Phase 4 (AID 2283601)
Method in brief: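 HCT116 cells carrying an inducible beta-lactamase reporter were plated at 4000 cells/well, rested 5 h, then exposed to compounds in DMSO (217-fold dilution) for 16 h at 37C. CCF4-AM substrate was loaded 2 h at room temperature; 460/530 nm emission ratio scored gain-of-signal versus DMSO.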

Measured: AC50

Sequence of Cellular tumor antigen p53 (Homo sapiens) (P04637 whole entry, looked up): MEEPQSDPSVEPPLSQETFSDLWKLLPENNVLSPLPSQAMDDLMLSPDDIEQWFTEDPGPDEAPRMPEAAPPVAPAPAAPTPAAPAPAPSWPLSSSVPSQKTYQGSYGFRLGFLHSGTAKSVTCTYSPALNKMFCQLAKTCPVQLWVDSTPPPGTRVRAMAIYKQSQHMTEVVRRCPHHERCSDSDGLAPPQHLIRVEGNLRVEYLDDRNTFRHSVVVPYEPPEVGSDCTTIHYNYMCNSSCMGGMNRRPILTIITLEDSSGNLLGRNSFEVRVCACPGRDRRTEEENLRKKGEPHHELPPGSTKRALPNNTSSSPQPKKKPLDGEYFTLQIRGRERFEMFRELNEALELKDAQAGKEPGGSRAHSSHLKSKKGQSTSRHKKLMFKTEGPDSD

COc1cc(NC(C)CCCN)c2ncccc2c1 (stereo not drawn)
inactive: [1] | [2] | [3] | [4] | [5] | [6] | [7] | [8]

O=C(c1cc2ccccc2o1)N1CCN(Cc2ccccc2)CC1
inactive: [1] | [2] | [3] | [4] | [5] | [6] | [7] | [8]

CO[C@H]1/C=C/O[C@@]2(C)Oc3c(C)c(O)c4c(O)c(cc(O)c4c3C2=O)NC(=O)/C(C)=C\C=C\[C@H](C)[C@H](O)[C@@H](C)[C@@H](O)[C@@H](C)[C@H](OC(C)=O)[C@@H]1C
inactive: [1] | [2] | [3] | [4] | [5] | [6] | [7] | [8]

CC1=CC(C)(C)Nc2ccccc21
inactive: [1] | [2] | [3] | [4] | [5] | [6] | [7] | [8]

CC(O)COC(C)(C)C (stereo not drawn)
inactive: [1] | [2] | [3] | [4] | [5] | [6] | [7] | [8]

C[n+]1cc2c3c(ccc2c2ccc4cc5c(cc4c21)OCO5)OCO3
active: [1] 4.28 µM | [2] 4.96 µM | [3] 2.31 µM | [4] 2.32 µM | [5] 3.64 µM | [6] 5.66 µM | [7] 5.48 µM | [8] 9.14 µM
